The campaign covered roughly 1,600 compounds. About 20 (1%) were called active. The entries come from a sample that favours actives as a whole. A number with no mark means an inactive call.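 How the source made its calls: active means ratio of uncleaved NAD to its breakdown product ADP-ribose above 4, meaning the enzyme was inhibited; inactive means the rest.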

We go through 58 molecules from PubChem BioAssay AID1508615 (Milbrandt Lab, Department of Genetics, Washington …, 2020).

NAD(+) hydrolase SARM1 (Homo sapiens), sequence (Q6SZW1 whole entry, looked up): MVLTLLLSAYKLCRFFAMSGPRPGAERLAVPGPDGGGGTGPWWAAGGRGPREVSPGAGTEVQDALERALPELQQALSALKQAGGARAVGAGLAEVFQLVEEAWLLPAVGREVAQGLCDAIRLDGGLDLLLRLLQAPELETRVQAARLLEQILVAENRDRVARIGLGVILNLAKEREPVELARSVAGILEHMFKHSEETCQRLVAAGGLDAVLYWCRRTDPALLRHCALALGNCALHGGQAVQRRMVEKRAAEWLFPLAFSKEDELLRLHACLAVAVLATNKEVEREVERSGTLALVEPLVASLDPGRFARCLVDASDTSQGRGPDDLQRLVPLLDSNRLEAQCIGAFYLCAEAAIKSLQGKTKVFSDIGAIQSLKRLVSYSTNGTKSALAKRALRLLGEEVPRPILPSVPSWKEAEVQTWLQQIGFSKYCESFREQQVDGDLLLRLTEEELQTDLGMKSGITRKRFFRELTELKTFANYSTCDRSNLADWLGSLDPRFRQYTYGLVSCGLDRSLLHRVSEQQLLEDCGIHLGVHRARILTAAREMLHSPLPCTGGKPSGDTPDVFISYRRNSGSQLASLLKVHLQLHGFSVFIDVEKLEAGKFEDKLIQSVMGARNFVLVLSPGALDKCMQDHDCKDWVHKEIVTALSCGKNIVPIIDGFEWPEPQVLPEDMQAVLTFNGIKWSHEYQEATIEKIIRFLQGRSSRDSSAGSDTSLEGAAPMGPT

The assay addresses NAD(+) hydrolase SARM1 (Homo sapiens) (UniProt Q6SZW1). Kind of assay: SARM1 TIR NADase inhibitors by HPLC, primary screen, cell lysate, HPLC readout (AID 1508615).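 Further: substrate NAD at 5 µM with 60 min at 37 °C.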 Conditions: HEK293T SAM-TIR lysate, at 5 µM, stronger effect = higher value.
`Cc1nc2c(O)cccc2cc1CO`: the NAD/ADPR ratio was 3.
Take `Cc1ccc(S(=O)c2ccc([N+](=O)[O-])c3nonc23)cc1` (stereo not drawn): the NAD/ADPR ratio is 13.2 (active).
For `Oc1ccccc1-c1nc2c3ccccc3c3ccccc3c2[nH]1`, the NAD/ADPR ratio was 3.
On to `Cc1[nH]c(=S)[nH]c(=O)c1CCC1OCCO1`, for which the NAD/ADPR ratio is 3.
With `COc1cc(-c2ccc(NC(=O)NC3CC3)c(OC)c2)ccc1NC(=O)NC1CC1`, the NAD/ADPR ratio was 3.
Regarding `COC(=O)Nc1csc2c1NC(=O)CCCC2`, the NAD/ADPR ratio is 3.
For the molecule `Cc1ccc(-c2nc(-c3nccc4ccccc34)oc2-c2ccccc2)cc1`, the NAD/ADPR ratio is 3.
On to `Cc1cc2c(cc1[N+](=O)[O-])NC(CNC(C)C)CC2` (stereo not drawn), for which the NAD/ADPR ratio was 3.
`COc1ccc(C2=NC(=O)NC2c2ccc(OC)cc2)cc1` (stereo not drawn): the NAD/ADPR ratio was 3.
Consider `O=[N+]([O-])c1cccc(/C=C/c2ccccn2)c1`, for which the NAD/ADPR ratio was 3.
For `CCCCOc1ccc(NC(=O)Nc2nnc(C)s2)cc1`, the NAD/ADPR ratio is 3.
Take `CSc1cccc(NC(=O)Nc2nc3c(C)cccc3s2)c1`: the NAD/ADPR ratio was 3.
As to `O=C(c1cccnc1)C1Cc2ccccc2C1=O` (stereo not drawn), the NAD/ADPR ratio was 3.
Regarding `O=S(=O)(O)c1ccc2c(c1)C(C(Cl)(Cl)Cl)OC(C(Cl)(Cl)Cl)O2` (stereo not drawn), the NAD/ADPR ratio was 3.
Turning to `CCOP(=O)(OCC)/C(C#N)=C/c1ccc(-c2ccc(F)cc2F)o1`, the NAD/ADPR ratio was 3.
As for `CC(C)C(=O)Nc1cccnc1`, the NAD/ADPR ratio is 3.
Turning to `O=C1NC(=O)C2(CCc3ccccc32)N1` (stereo not drawn), the NAD/ADPR ratio was 3.
The result for `Nc1ccc2c(c1Cl)C(=O)c1ccc(N)c(Cl)c1C2=O` reads 3.
In the case of `Cc1cc2nc3ccc(=[N+](C)C)cc-3sc2cc1N`, the NAD/ADPR ratio was 3.
The result for `O=C1NC(=O)N2CCSC2(Cc2ccccc2)N1` (stereo not drawn) reads 3.
Turning to `Nc1ncnc2c1ncn2C1C=C(CO)C(O)C1O` (stereo not drawn), the NAD/ADPR ratio was 3.
On to `Cc1cc(=O)c2cc(C(=O)c3ccccc3)ccc2[nH]1`, for which the NAD/ADPR ratio is 3.
The result for `Clc1nc(NCCc2ccccc2)c2cn[nH]c2n1` reads 2.8; that for `CCOC(=O)/C(C#N)=C1\SS/C(=C(/C#N)C(=O)OCC)S1`, 7.9 (active).
Under `O=c1[nH]c(C(F)(F)C(F)(F)C(F)(F)F)no1` stands 3; under `COc1ccc(N=Cc2c(O)ccc3c2oc2cc(Cl)c(O)c(Cl)c23)cc1`, 3.
The result for `NC(=O)CCC(C(=O)O)N1C(=O)C2C3CCC(C3)C2C1=O` (stereo not drawn) reads 3; that for `CN(C)C(=O)c1cccc(COc2ccc(N3C(N)=NC(N)=NC3(C)C)cc2Cl)c1`, 3; that for `CCCCN1CCNC1=S`, 3.
On to `COC(=O)CC1(C(=O)OC)Nc2cc(Cl)c(Cl)cc2S(=O)(=O)N1O` (stereo not drawn), for which the NAD/ADPR ratio was 13.5 (active).
With `Oc1ccc(Cc2ccccc2Cl)c(O)c1`, the NAD/ADPR ratio was 3.
The result for `Cc1ccc2c(c1)sc1nncn12` reads 3; that for `O=C(Oc1ccccc1)c1cccc2cccc(C(=O)Oc3ccccc3)c12`, 3.
On to `CSc1nc(Cl)cc(=O)[nH]1`, for which the NAD/ADPR ratio is 3.
Turning to `CN1CN(C)C(c2ccncc2)=C1c1ccncc1`, the NAD/ADPR ratio is 3.
Regarding `CC(C)(C)NC1=NCCNC(c2ccccc2)=C1`, the NAD/ADPR ratio was 3.
For `Cn1c(=O)c2[nH]c(CCCc3ccc([N+](=O)[O-])cc3)nc2n(C)c1=O`, the NAD/ADPR ratio was 3.
For the molecule `C(=C\c1ccncc1)/c1ccncc1`, the NAD/ADPR ratio is 3.
Regarding `Cc1ccc(NC(=S)NC(=O)c2ccccc2)cc1NC(=S)NC(=O)c1ccccc1`, the NAD/ADPR ratio was 3.
The result for `c1ccc(-c2cn3ccccc3n2)cc1` reads 3; that for `N#CN=C(N)c1ccccc1`, 3; that for `O=[N+]([O-])c1ccc(/C=C/c2ccncc2)cc1`, 3.
In the case of `CCC(C)Nc1nc2c(c(=O)n(C)c(=O)n2C)n1C` (stereo not drawn), the NAD/ADPR ratio was 3.
For `NC(=O)c1ccccc1NC(=O)c1ccccc1Cl`, the NAD/ADPR ratio was 3.
On to `O=c1nccc(SCc2ccc(Cl)cc2Cl)[nH]1`, for which the NAD/ADPR ratio is 3.
For `CN(NC(=O)C(=O)NCc1ccco1)C(=O)NC1CCCCC1`, the NAD/ADPR ratio is 3.
As for `O=C(Nc1ccc(Cl)cc1)c1cc2c(cc1O)[nH]c1ccccc12`, the NAD/ADPR ratio was 3.
The result for `Nc1nc(N)nc(C2C=CCCC2)n1` (stereo not drawn) reads 3; that for `O=[N+]([O-])c1ccc(Sc2ncccn2)c([N+](=O)[O-])c1`, 3.
On to `c1ccc2c(c1)Oc1cccc3cccc-2c13`, for which the NAD/ADPR ratio is 3.
Regarding `COC(=O)C1(C(=O)OC)C2C(=O)C3C(C21)C3(C(=O)OC(C)(C)C)C(=O)OC(C)(C)C` (stereo not drawn), the NAD/ADPR ratio was 3.
As to `O=C(Oc1ccc[nH]c1=O)c1cccc(Cl)c1`, the NAD/ADPR ratio is 3.
`Nc1ncnc2c1ncn2C1OC(CO)C(O)C1N` (stereo not drawn): the NAD/ADPR ratio was 3.
Regarding `NC(=O)Nc1n[nH]c(-c2ccccc2)n1`, the NAD/ADPR ratio is 3.
In the case of `O=c1cc[nH]c2c(Cl)cccc12`, the NAD/ADPR ratio was 3.
Under `NC(=O)N/N=C1\CC2CC1C1C=CCC21` (stereo not drawn) stands 3; under `C1=CC2(C=C1)OC21CCC2(C=CC3(C2)OC3C2CCCCC2)CC1` (stereo not drawn), 3; under `Cn1ncc2c(Nc3ccccc3Cl)nc(Cl)nc21`, 3.
